Only some compounds are listed: those with a hit (about 1.7% of all), similar ones and a draw of the others.
PME-1 primary: PME-1 inhibitors via competitive probe labeling, primary screen, biochemical, fluorescence polarization, FP-Rh probe, HTS. Protein phosphatase methylesterase 1 (Homo sapiens), Q9Y570. recombinant PME-1. inhibition, % at 5.9 µM. 0.53% of 320,000 active;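 active means inhibition above the campaign mean of all compounds plus 3 SD, cut at about 26% in these data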;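 further: competitive labeling of PME-1 active site by serine hydrolase directed probe; inhibitors block probe labeling so polarization falls and inhibition rises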
Target sequence (Q9Y570 whole entry, looked up): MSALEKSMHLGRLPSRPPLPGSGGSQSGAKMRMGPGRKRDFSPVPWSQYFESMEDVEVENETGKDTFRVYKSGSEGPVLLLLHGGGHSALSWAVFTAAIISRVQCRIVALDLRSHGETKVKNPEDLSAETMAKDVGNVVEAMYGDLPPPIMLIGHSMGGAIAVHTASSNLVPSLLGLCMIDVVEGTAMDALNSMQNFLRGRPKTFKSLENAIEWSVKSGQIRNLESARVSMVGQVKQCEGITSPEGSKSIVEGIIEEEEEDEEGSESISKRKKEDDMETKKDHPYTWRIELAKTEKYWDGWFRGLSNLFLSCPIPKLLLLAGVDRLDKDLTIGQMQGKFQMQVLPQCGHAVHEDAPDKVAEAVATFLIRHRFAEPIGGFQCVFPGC
PAD4 inh: human PAD4 inhibitors, primary screen, biochemical, fluorescence polarization, 1536-well format; Protein-arginine deiminase type-4 (Homo sapiens), Q9UM07; 0.41% of 330,000 active; inhibition, % at 6.36 µM; recombinant PAD4, RCA probe fluorescence polarization;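 active means percent inhibition above a cutoff equal to the mean of all tested compounds plus 3 SD, cut at about 15% in these data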
GSTO1 counter: inhibitors of recombinant GSTO1, primary screen, counter-screen for RBBP9 inhibitor project, biochemical, fluorescence polarization. 1.1% of 300,000 active. Glutathione S-transferase omega-1 (Homo sapiens), P78417. activity-based probe fluorescence polarization. inhibition, % at 5.96 µM;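 active means inhibition above the campaign mean inhibition plus 3 SD, cut at about 35% in these data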
Target sequence (P78417 whole entry, looked up): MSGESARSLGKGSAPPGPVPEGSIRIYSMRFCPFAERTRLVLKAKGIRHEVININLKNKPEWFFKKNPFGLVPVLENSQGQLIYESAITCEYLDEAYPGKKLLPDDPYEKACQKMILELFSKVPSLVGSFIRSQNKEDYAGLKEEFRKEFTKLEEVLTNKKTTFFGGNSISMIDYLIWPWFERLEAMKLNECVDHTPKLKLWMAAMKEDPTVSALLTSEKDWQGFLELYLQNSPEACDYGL
Fam108B inh: mouse Fam108B serine hydrolase inhibitors, primary screen, counter-screen for RBBP9 inhibitor project, biochemical, fluorescence polarization. recombinant Fam108B, FP-Rh probe fluorescence polarization. inhibition, % at 9.51 µM. 0.33% of 300,000 active. AID 1947, 2009;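 active means inhibition above the screen mean inhibition plus 3 SD, computed separately per campaign, cut at about 18% in these data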;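 further: inhibitors lower polarization as less probe binds the enzyme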
LYPLA2 counter: LYPLA2 inhibitors, primary screen, counter-screen for PME1 inhibitor project, biochemical, fluorescence polarization, FP-Rh probe ABPP; Acyl-protein thioesterase 2 (Homo sapiens), O95372; recombinant LYPLA2; inhibition, % at 5.9 µM; 0.38% of 320,000 active;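 active means inhibition above the screen-wide mean plus 3 SD, limit set per campaign, cut at about 26% in these data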
LYPLA1 inh: LYPLA1 inhibitors, primary screen, counter-screen for PME1 inhibitor project, biochemical, fluorescence polarization, FP-Rh probe ABPP | Acyl-protein thioesterase 1 (Homo sapiens), O75608 | recombinant LYPLA1 | inhibition, % at 5.9 µM | 0.16% of 320,000 active | AID 2174, 2009;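 active means inhibition above the mean of all tested compounds plus 3 SD, set per campaign, cut at about 14% in these data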;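 further: inhibitors block serine hydrolase probe labeling of LYPLA1 so polarization falls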
GSTO1 inh conf: GSTO1 inhibitor hit confirmation, counter-screen for RBBP9 inhibitor project, biochemical, fluorescence polarization, triplicate; inhibition, % at 5.96 µM; 54% of 2,400 active; shares compounds with GSTO1 counter; recombinant GSTO1, probe fluorescence polarization; AID 2176, 2009;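 active means inhibition above the primary screen's cutoff, its mean inhibition plus 3 SD, cut at about 35% in these data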;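 further: loss of polarization as inhibitors block binding of rhodamine sulfonate ester activity probe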
GSTO1 ABPP inh: inhibitors of purified human GSTO1, late-stage follow-up, biochemical, gel ABPP, SE-Rh probe, percent inhibition; shares compounds with GSTO1 counter; recombinant GSTO1, gel ABPP SE-Rh probe fluorescence; inhibition, % at 1 µM; 30% of 130 active;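 active means inhibition of the enzyme GSTO1 above about 75%, limit read from the data; inactive means inhibition below that limit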
Hits are given with their value; 0 = inactive; - = no result shown.

SMILES	PME-1 primary	PAD4 inh	GSTO1 counter	Fam108B inh	LYPLA2 counter	LYPLA1 inh	GSTO1 inh conf	others
CC1(OC(=O)c2cccs2)C(=O)C=C2C=C3CCCN3C=C2C1=O (centres undefined)	0	15.0	60.5	0	0	0	62.5
COCCn1c(SCC(=O)N2CCCCCC2)nnc1-c1ccco1	0	0	39	0	0	0	0
CN(CC(=O)Nc1ccccc1Cl)CC(=O)N1CCc2ccccc21	0	0	-	-	0	0	-
O=C(NC1=C(Nc2ccc(Cl)cc2)C(=O)c2ccccc2C1=O)c1ccccc1	0	0	0	0	0	0	-
CC(N)=Nc1ccc([N+](=O)[O-])cc1	0	0	0	0	0	0	-
CC1CCN=C(N)S1 (centres undefined)	0	0	0	0	0	0	-
CCOC(=O)C1CCN(C(=O)c2c(C)oc3c2C(=O)c2ccccc2C3=O)CC1	0	0	44.5	0	0	0	47.6
COc1ccc(-c2nc(C#N)c(NCCc3ccccc3)o2)cc1OC	0	0	0	0	0	0	-
O=C(OCc1ccccc1Cl)C1CC(=O)N(Cc2ccco2)C1 (centres undefined)	0	0	0	0	0	0	-
COC(=O)C1Cc2c([nH]c3ccccc23)C2(CCN(Cc3ccccc3)CC2)N1 (centres undefined)	0	0	62	0	0	0	0
CC(C)C(=O)Nc1ccc(C(=O)NNC(=S)NC(=O)c2ccco2)cc1	0	0	45	0	0	0	0
CCOC(=O)c1sc(NC(=S)NC(=O)CC(C)C)cc1C	0	0	0	0	0	0	-
Cc1[nH]n(-c2ccccc2)c(=O)c1C(C[N+](=O)[O-])c1ccccc1Cl (centres undefined)	0	0	43	0	0	0	0
O=C(O)/C=C\C(=O)Nc1ccccc1C(=O)N1CCN(c2ccc(Cl)cc2)CC1	0	0	0	0	0	0	-
O=C(Cc1ccccc1Cl)NC1(O)C(=O)c2ccccc2C1=O	0	0	67	0	0	0	67
O=C1CCCC(O)=C1C=Nc1ccc(O)cc1	0	0	60.1	0	0	0	0
CNC(=S)N1CCN(S(=O)(=O)c2ccc3ccccc3c2)CC1	0	0	0	0	0	0	-
COC(=O)c1c(-c2ccc(OC)cc2)sc2ccccc12	0	0	-	-	0	0	-
CC1CN(CC(=O)Nc2ccccc2Sc2ccccc2)CC(C)O1 (centres undefined)	0	0	0	0	0	0	-
Oc1cccc(C=Nc2cccc3ccccc23)c1O	0	0	88	0	0	0	0
CCOc1cccc(C(=O)Nc2ccc(N(CC)CC)cc2)c1	0	0	0	0	0	0	-
CCc1cc(C(=O)N=Nc2c(O)[nH]c3c(Br)cc(Br)cc23)c2ccccc2n1	0	0	75	0	0	0	0
O=C(O)c1ccc(Cl)c2c1C1C=CCC1C(c1ccccn1)N2 (centres undefined)	0	0	0	0	0	0	-
CCOC(=O)C1CCN(C(=O)c2cc3cc(C)ccc3[nH]2)CC1	0	0	0	0	0	0	-
CC(C(=O)NCc1ccc(F)cc1)n1ccc2cc(S(=O)(=O)N3CCCC3)ccc21 (centres undefined)	0	0	0	0	0	0	-
SMILES	PME-1 primary	PAD4 inh	GSTO1 counter	Fam108B inh	LYPLA2 counter	LYPLA1 inh	GSTO1 inh conf	others
C/C(=N\N=C(/N)SC1CC(=O)N(c2ccccc2)C1=O)c1cccs1 (centres undefined)	0	0	0	0	0	0	-
Cc1ccn2cc(-c3ccc(O)c(O)c3)nc2c1	0	0	60	0	0	0	0
Cc1[nH]c2ccccc2c1CC#N	0	0	0	0	0	0	-
COc1cc2c(cc1NC(=O)CSc1nnc(Cc3cccs3)n1C)oc1ccccc12	0	0	46	0	0	0	0
O=C(/C=C/c1ccc(O)cc1)c1ccc(NC2=C(N3CCCCC3)C(=O)c3ccccc3C2=O)cc1	0	0	65.1	0	0	0	51.3
CC(=O)Oc1cc(OC(C)=O)c2c(C)cc(=O)oc2c1	0	0	53	0	0	0	0
CC(C)OP(=O)(OC(C)C)C1(NS(=O)(=O)c2ccc(Cl)cc2)C=C(Cl)C(=O)C(Cl)=C1	0	0	62	0	0	0	44
FC(F)(F)c1ccccc1-n1ccnc1	0	0	0	0	0	0	-
CC(C)Oc1ccc(/C=C/C(=O)NCC2COc3ccccc3O2)cc1 (centres undefined)	0	0	0	0	0	0	-
Cc1nc(-n2nnc3ccccc32)c2c3c(sc2n1)CCCC3	0	0	126.9	0	0	0	0
Cc1ccc(OCC(=O)OC(C)CN2CCCCC2)cc1 (centres undefined)	0	0	0	0	0	0	-
CCCCNC(=O)NC1(C(F)(F)F)Oc2ccccc2O1	0	0	55	0	0	0	0
Cc1ccc(NC(=O)c2ccc(NS(=O)(=O)c3ccc4[nH]c(=O)[nH]c4c3)cc2)nc1	0	0	0	0	0	0	-
COc1ccc(C2C(C#N)=C(N)Oc3n[nH]c(-c4ccccn4)c32)c(OC)c1OC (centres undefined)	0	0	43	0	0	0	0
O=[N+]([O-])c1ccc(Cl)c2c1C1C=CCC1C(c1ccccn1)N2 (centres undefined)	0	0	39	0	0	0	0
Cc1ccc(CN2CCN(/N=C/c3ccc(C(=O)O)cc3)CC2)cc1	0	0	0	0	0	0	-
O=c1[nH][nH]c(=S)n1C1CCCCC1	0	0	0	0	0	0	-
C[C@]12C=CC(=O)C=C1CC[C@@H]1C2=CC[C@]2(C)[C@@H](C(=O)CN3CCN(c4cc(N5CCCC5)nc(N5CCCC5)n4)CC3)CC[C@@H]12	0	0	50.9	0	0	0	44.8
CC(=O)C(=Nc1ccccc1Cl)NNc1ccc(Cl)cc1	0	0	40	0	0	0	0
CN(C1=C(N2CCCCC2)C(=O)c2ccccc2C1=O)c1ccccc1	0	16.5	50.2	0	0	0	0
CCN(C(=O)Cn1cc(C(=O)C(=O)N2CCOCC2)c2ccccc21)c1ccccc1	0	0	67	0	0	0	0
CC(=O)Oc1ccc2c(C)cc(=O)oc2c1	0	0	0	0	0	0	-

Screens deposited in PubChem BioAssay by The Scripps Research Institute Molecular Screening Center.
